“And” between values parts separate entries of the source, which are not always exact repeats. Identical values can stand only once. This is part of a sample that, as a whole, favours compounds with a hit. Of some 83,000 tested, about 20% had one in any assay.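 The test compound was applied at a single concentration to cells in 96-well plates for 48 hours, and percent growth was recorded.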 The source made the active and inactive calls.

The subject of the first assay is SR leukemia. In words: NCI-60 one-dose screen, 48 h (100 = growth as untreated, 0 = no growth, -100 = all killed). Conditions: 10 µM. As for the experimental part:
Growth inhibition of the SR human tumor cell line is measured as a screen for anti-cancer activity. Cells are grown in 96 well plates and exposed to the test compound for 48 hours. Compounds are tested at a single concentration, which is 10^-5 M for most compounds. The reported endpoint is percent growth (GI% or GIPRCNT), where numbers from 0 - 100% represent growth inhibition, and numbers from -100% - 0 represent cell death. For example, a value of 40 represents 60% growth inhibition. A value of 0 means no net growth occurred over the course of the experiment. A value of -40 indicates 40% of cells at the beginning of the experiment died by the end of the experiment. A value of -100 means all cells are dead at the end of the experiment.
NCI-60 Human Tumor Cell Lines Screen was performed using the standard one-dose NCI protocol, which is described in more detail at https://dtp.cancer.gov/discovery_development/nci-60/default.htm.
Compounds with GIPRCNT values below 10 were considered active. Activity score was based on GIPRCNT using the following formula: […]
Score is 0 for GIPRCNT values of 100 or above, 50 for GIPRCNT values of 0, and 100 for GIPRCNT values of -100.
As for `CC(=O)/C=C/c1ccc(N(CCO)Cc2ccc(C(C)(C)C)cc2)cc1`, the growth is 83% (inactive).

For the molecule `COc1ccc(C(=O)/C=C/c2ccc(OCc3ccc(Cl)cc3)cc2)cc1OC`, the growth is 78.2% (inactive).

The assay is the same for the next values; noted with them: 10 µM unless noted.
With `Cc1cc(N2CCCCC2)nc(NCc2cc(Nc3ccnc4cc(Cl)ccc34)ccc2F)n1`, the growth was -21.3% (active). Same read-out and setting: the figure for `Cc1ccc(-c2nc3nc(-c4ccc(F)cc4)nc(N4CCCNCC4)c3o2)cc1` is -37.3% (active).

With `CS(=O)(=O)Nc1cc(-c2ccc3ncnc(Nc4ccc(F)c(Cl)c4)c3c2)cnc1Cl`, the growth was 0.546% (active).

For `C[C@@H]1O[C@@H](O[C@H]2[C@@H](OC(=O)[C@]34CCC(C)(C)C[C@H]3C3=CC[C@@H]5[C@@]6(C)C[C@H](O)[C@H](O[C@@H]7O[C@H](CO)[C@@H](O)[C@H](O)[C@H]7O)[C@@](C)(CO)[C@@H]6CC[C@@]5(C)[C@]3(C)C[C@H]4O)OC[C@@H](O)[C@@H]2O)[C@H](O)[C@H](O[C@@H]2OC[C@@H](O)[C@H](O[C@@H]3OC[C@](O)(CO)[C@H]3O[C@@H]3OC[C@@H](O)[C@H](O)[C@H]3O)[C@H]2O)[C@H]1O[C@@H]1OC[C@](O)(CO)[C@H]1O`, the growth was 67.5% (inactive). Same read-out and setting: the figure for `Brc1ccc(/C=C(/C2=NCCN2)n2ccc3ccccc32)cc1` is 30.4% (inactive); for `Cn1cc2c(=O)nc3c(-c4nc5ccccc5[nH]4)n[nH]n3c2n1` it is 32.2% (inactive). Same read-out and setting: the figure for `COc1ccc2c(c1)c(-c1nc(-c3c[nH]c4c(Cl)nccc34)cs1)cn2C` is 32.1% (inactive). Turning to `NC1=CC(=O)c2cccnc2C1=O`, the growth was -27% (active). `CC1(C)C(N)=Nc2cc(OCCCN3Cc4ccc(OCCc5cn(CC(=O)N6CCC(CCN7CCCC7)CC6)nn5)cc4C3)c(OCC3CC3)cc21`: the growth was 115% (inactive). Same read-out and setting: the figure for `CN1CCN(c2ccc(Nc3ncc(C(N)=O)c(NCCCNC(=O)C4CCC4)n3)cc2)CC1` is 30.1% (inactive); for `COc1cc(Cl)cc(-c2nn(C(=O)NS(=O)(=O)c3ccc(Cl)cc3)cc2-c2ccncc2)c1` it is 80.5% (inactive); for `Cc1cnc(C(=O)NNc2nc3sc4c(c3c(=O)[nH]2)C(C)CCC4)cn1` (stereo not given) it is 21.4% (inactive). Still for that read-out and setting: the figure for `CC/C=C\C/C=C\C[C@H](O)C/C=C1/C(=O)C=C[C@@H]1C/C=C\CCCC(=O)OC` is 0.0807% (active).

For the molecule `COc1ccc(S(=O)(=O)Nc2cc(Sc3cccc4cccnc34)c(O)c3ccccc23)cc1`, the growth is 8.57% (active).

As for `CN1CCN(CCCN2c3ccccc3Sc3ccc(Cl)cc32)CC1`, the growth is 74.7% (inactive).

Turning to `COc1c(NC=O)c2c(c([N+](=O)[O-])c1OC)C(=O)OC2`, the growth is 86.9% (inactive). Same read-out and setting: the figure for `Nc1n[nH]c2cccc(C#Cc3cccc(NC(=O)c4ccc(N5CCOCC5)c(C(F)(F)F)c4)c3)c12` is 12.6% (inactive); for `O=C(CCN1CCOCC1)Nc1cccc(-n2cc(-c3ccncc3)c(-c3ccc(Cl)c(O)c3)n2)c1` it is 16.8% (inactive); for `COc1ccc(Cl)cc1Nc1nc(C(F)(F)F)ccc1C(=O)N/N=C/c1ccc(N(C)C)cc1` it is 7.32% (active). Same read-out and setting: the figure for `Cc1c(O)c(O)cc2c3c(oc12)CC(c1ccc2c(c1)OCO2)CC3=O` (stereo not given) is 75.6% (inactive). Take `O=C1C(c2c[nH]c3ccccc23)=C(c2coc3cc(Br)ccc23)C(=O)N1O`: the growth is 90.5% (inactive). Still for that read-out and setting: as for `COc1cc(F)c(/C=C/c2cc(/C=C/c3cc(OC)c(OC)cc3F)n(-c3cc(F)cc(F)c3)n2)cc1OC`, the figure is 8.98% (active); as for `CC(=O)N1N=C(c2ccc(Nc3nc(Nc4ccc(F)cc4)nc(Nc4ccc(F)cc4)n3)cc2)CC1c1ccccc1` (stereo not given), 23.3% (inactive). Still for that read-out and setting: the figure for `CN(C)CCCn1c2nc(=O)[nH]c(=O)c-2nc2cc(Cl)c(Cl)cc21` is 83.7% (inactive); for `C/C=C(\C)C(=O)N[C@H]1CC[C@]2(C)C3CC[C@@]4(C)C(CC[C@@H]4C(C)N(C)C)C3CCC2[C@H]1OC(C)=O` (stereo not given in full) it is 7.3% (active).

Consider `Cn1c(=O)c2c(nc(Nc3cc(=O)[nH]c(=O)[nH]3)n2Cc2ccccc2)n(C)c1=O`, for which the growth is 90.7% (inactive). On the same count and under the same terms, the figure for `CCOC(=O)c1c(-c2ccc(OC)cc2)c(C#N)c2c(C#N)c(N)nn2c1N` is 0.886% (active); for `Cc1ccc(-c2nc3nc(-c4ccc(Cl)cc4)nc(N4CCCNCC4)c3o2)cc1` it is -44.9% (active); for `N=C(N)c1ccc(-c2ccc(-c3ccc(F)cc3)s2)nc1` it is 3.85% (active).

`Cc1[nH]c(C(=O)Nc2nc3ccc(NC(=O)CCN)cc3s2)c(Cl)c1Cl`: the growth is 6.56% (active). Same read-out and setting: as for `CC1=C2[C@@H](CC1)[C@]1(C)O[C@@](C3CC3)(C[C@H]1OC(=O)CO)[C@H]2OC(=O)/C=C/c1ccccc1`, the figure is 80.4% (inactive); as for `O=C(N=Nc1c(O)[nH]c2ccccc12)Nc1ccccc1Cl`, 77.1% (inactive). Same read-out and setting: as for `O=C(c1ccc(Nc2nccc(NCCCNc3ccnc4cc(Cl)ccc34)n2)cc1)N1CCCCC1`, the figure is -2.26% (active). Still for that read-out and setting: as for `Cc1nc2sc(C(=O)Nc3cccc4ncccc34)c(N)c2cc1C(C)O` (stereo not given), the figure is 22.4% (inactive). On to `CN(C)c1ccc2nc3ccc(=O)cc-3sc2c1`, for which the growth was 7.73% (active) and 17.9% (inactive). On the same count and under the same terms, as for `COc1nc2ccc(C)cc2cc1/C=[N+](\[O-])c1ccccc1`, the figure is 39.9% (inactive).

The same assay, now with this note: 100 µM.
As for `CC(=O)/C=C/c1ccc(N(CCO)Cc2ccc(C(C)(C)C)cc2)cc1`, the growth is -62.1% (active). The same measure, in the same setting: as for `COc1ccc(C(=O)/C=C/c2ccc(OCc3ccc(Cl)cc3)cc2)cc1OC`, the figure is 43.8% (inactive).

For the origin of these results see PubChem BioAssay (NCI).
